Data published in the supplement of paper PMC10849652.
Of roughly 7,900 targets only a part is listed; those with a hit were picked by preference. About 0.6% of all pairs of compound and target were hits. A number with no mark means an inactive call.

Tests used:
Test in all cases: log2 fold change, soluble protein after heating vs DMSO (PISA); higher = thermal stabilisation; K562 cells, 10 uM, 30 min; active = over 0.2 and 3.5 SD of the protein, either way, in both replicates (recomputed)
[1] = compound: CC1=C(C=C(C=C1)NC(=O)C2=CC(=CC=C2)C(C)(C)C#N)NC3=CC4=C(C=C3)N=CN(C4=O)C
How it was run: (§1)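 K562 cells at 2×10^6 cells/mL were treated with 10 μM compound for 30 min. Aliquots were heated for 3 min across 48°C-58°C, pooled, and extracted in PBS with 0.5% NP-40 at 4°C; soluble protein was the supernatant after 21,000xg for 90 min. Soluble protein was quantified by TMTpro 16plex LC-MS/MS with channel sums equalised, and reported as log2 fold change in thermal stability against DMSO controls, with values from duplicates.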

[2] = compound: CC1=C(C=C(C=C1)NC(=O)C2=CC(=CC=C2)N(C)C)NC(=O)C3=CC=C(C=C3)O
How it was run: as §1

[3] = compound: CC1=CC=C(C=C1)SC2=C3C=C(SC3=CN=C2)C(=O)N
How it was run: as §1

[4] = compound: CC1=NC(=CC=C1)C2=C(N=C(N2)C(C)(C)C)C3=CC4=NC=CN=C4C=C3
How it was run: as §1

Nexturastat A = compound: CCCCN(Cc1ccc(C(=O)NO)cc1)C(=O)Nc1ccccc1 [Nexturastat A]
How it was run: as §1

vemurafenib = compound: CCCS(=O)(=O)Nc1ccc(F)c(C(=O)c2c[nH]c3ncc(-c4ccc(Cl)cc4)cc23)c1F [vemurafenib]
How it was run: as §1

[5] = compound: CCCS(=O)(=O)Nc1ccc(F)c(C(=O)c2c[nH]c3ncc(Cl)cc23)c1F
How it was run: as §1

[6] = compound: CCCc1cc(C)[nH]c(=O)c1CNC(=O)c1cc(-c2ccnc(N3CCN(C)CC3)c2)cc2c1cnn2C(C)C
How it was run: as §1

givinostat = compound: CCN(CC)Cc1ccc2cc(COC(=O)Nc3ccc(C(=O)NO)cc3)ccc2c1 [givinostat]
How it was run: as §1

barasertib = compound: CCN(CCCOc1ccc2c(Nc3cc(CC(=O)Nc4cccc(F)c4)[nH]n3)ncnc2c1)CCOP(=O)(O)O [barasertib]
How it was run: as §1

[7] = compound: CC[C@@H]1C(=O)N(C)c2cnc(Nc3ccc(C(=O)NC4CCN(C)CC4)cc3OC)nc2N1C1CCCC1
How it was run: as §1

volasertib = compound: CC[C@@H]1C(=O)N(C)c2cnc(Nc3ccc(C(=O)N[C@H]4CC[C@H](N5CCN(CC6CC6)CC5)CC4)cc3OC)nc2N1C(C)C [volasertib]
How it was run: as §1

[8] = compound: CC[C@H](C)N1C=C(C2=C(C=C(C=C21)C3=CN=C(C=C3)N4CCNCC4)C(=O)NCC5=C(C=C(NC5=O)C)C)C
How it was run: as §1

epoxomicin = compound: CC[C@H](C)[C@@H](C(=O)N[C@@H]([C@@H](C)O)C(=O)N[C@@H](CC(C)C)C(=O)[C@]1(CO1)C)NC(=O)[C@H]([C@@H](C)CC)N(C)C(=O)C [epoxomicin]
How it was run: as §1

[9] = compound: CCn1c(C(=O)N(C2CC2)C2CC2)cc2c3c(ncn3C)c(Nc3cc(C)n(C)n3)nc21
How it was run: as §1

[10] = compound: CCn1cc(-c2ccnc3[nH]c(-c4cccc(CN(C)C)c4)cc23)c(-c2ccc(NC(=O)N(C)C)cc2)n1
How it was run: as §1

[11] = compound: CN(C)CC(=O)Nc1ccc2[nH]c(=O)c3ccccc3c2c1
How it was run: as §1

rosiglitazone = compound: CN(CCOC1=CC=C(C=C1)C[C@H]2C(=O)NC(=O)S2)C3=CC=CC=N3 (racemic) [rosiglitazone]
How it was run: as §1

[12] = compound: CN1C2=C(C3=C1C(=O)N(N=C3)CC4=CC(=CC=C4)N)SC(=C2)S(=O)C
How it was run: as §1

[13] = compound: CN1CCC(CNc2ccc3ncc(-c4cccc(OC(F)(F)F)c4)n3n2)CC1
How it was run: as §1

Sequence of UniProt P02585 (P02585 whole entry, looked up): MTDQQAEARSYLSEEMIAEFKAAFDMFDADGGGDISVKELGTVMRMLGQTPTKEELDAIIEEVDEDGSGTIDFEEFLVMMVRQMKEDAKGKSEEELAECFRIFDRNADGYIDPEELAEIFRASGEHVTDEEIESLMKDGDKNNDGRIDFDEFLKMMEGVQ
Sequence of UniProt Q96AX1 (Q96AX1 whole entry, looked up): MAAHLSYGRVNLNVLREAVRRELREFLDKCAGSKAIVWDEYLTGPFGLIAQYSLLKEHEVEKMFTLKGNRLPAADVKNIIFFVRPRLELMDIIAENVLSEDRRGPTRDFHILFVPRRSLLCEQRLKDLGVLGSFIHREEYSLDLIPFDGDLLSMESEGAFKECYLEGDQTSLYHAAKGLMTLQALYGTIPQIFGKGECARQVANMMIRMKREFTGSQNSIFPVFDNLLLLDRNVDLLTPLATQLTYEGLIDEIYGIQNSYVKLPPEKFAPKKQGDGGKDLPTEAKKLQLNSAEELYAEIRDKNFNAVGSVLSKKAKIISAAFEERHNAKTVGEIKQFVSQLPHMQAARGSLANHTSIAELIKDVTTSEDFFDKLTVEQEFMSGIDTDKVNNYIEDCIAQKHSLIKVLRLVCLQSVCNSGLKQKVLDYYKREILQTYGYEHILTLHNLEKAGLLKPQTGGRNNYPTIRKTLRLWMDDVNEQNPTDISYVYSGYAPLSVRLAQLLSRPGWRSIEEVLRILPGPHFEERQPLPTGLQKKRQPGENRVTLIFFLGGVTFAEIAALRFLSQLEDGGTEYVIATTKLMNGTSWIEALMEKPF
Sequence of UniProt Q93008 (Q93008 whole entry, looked up): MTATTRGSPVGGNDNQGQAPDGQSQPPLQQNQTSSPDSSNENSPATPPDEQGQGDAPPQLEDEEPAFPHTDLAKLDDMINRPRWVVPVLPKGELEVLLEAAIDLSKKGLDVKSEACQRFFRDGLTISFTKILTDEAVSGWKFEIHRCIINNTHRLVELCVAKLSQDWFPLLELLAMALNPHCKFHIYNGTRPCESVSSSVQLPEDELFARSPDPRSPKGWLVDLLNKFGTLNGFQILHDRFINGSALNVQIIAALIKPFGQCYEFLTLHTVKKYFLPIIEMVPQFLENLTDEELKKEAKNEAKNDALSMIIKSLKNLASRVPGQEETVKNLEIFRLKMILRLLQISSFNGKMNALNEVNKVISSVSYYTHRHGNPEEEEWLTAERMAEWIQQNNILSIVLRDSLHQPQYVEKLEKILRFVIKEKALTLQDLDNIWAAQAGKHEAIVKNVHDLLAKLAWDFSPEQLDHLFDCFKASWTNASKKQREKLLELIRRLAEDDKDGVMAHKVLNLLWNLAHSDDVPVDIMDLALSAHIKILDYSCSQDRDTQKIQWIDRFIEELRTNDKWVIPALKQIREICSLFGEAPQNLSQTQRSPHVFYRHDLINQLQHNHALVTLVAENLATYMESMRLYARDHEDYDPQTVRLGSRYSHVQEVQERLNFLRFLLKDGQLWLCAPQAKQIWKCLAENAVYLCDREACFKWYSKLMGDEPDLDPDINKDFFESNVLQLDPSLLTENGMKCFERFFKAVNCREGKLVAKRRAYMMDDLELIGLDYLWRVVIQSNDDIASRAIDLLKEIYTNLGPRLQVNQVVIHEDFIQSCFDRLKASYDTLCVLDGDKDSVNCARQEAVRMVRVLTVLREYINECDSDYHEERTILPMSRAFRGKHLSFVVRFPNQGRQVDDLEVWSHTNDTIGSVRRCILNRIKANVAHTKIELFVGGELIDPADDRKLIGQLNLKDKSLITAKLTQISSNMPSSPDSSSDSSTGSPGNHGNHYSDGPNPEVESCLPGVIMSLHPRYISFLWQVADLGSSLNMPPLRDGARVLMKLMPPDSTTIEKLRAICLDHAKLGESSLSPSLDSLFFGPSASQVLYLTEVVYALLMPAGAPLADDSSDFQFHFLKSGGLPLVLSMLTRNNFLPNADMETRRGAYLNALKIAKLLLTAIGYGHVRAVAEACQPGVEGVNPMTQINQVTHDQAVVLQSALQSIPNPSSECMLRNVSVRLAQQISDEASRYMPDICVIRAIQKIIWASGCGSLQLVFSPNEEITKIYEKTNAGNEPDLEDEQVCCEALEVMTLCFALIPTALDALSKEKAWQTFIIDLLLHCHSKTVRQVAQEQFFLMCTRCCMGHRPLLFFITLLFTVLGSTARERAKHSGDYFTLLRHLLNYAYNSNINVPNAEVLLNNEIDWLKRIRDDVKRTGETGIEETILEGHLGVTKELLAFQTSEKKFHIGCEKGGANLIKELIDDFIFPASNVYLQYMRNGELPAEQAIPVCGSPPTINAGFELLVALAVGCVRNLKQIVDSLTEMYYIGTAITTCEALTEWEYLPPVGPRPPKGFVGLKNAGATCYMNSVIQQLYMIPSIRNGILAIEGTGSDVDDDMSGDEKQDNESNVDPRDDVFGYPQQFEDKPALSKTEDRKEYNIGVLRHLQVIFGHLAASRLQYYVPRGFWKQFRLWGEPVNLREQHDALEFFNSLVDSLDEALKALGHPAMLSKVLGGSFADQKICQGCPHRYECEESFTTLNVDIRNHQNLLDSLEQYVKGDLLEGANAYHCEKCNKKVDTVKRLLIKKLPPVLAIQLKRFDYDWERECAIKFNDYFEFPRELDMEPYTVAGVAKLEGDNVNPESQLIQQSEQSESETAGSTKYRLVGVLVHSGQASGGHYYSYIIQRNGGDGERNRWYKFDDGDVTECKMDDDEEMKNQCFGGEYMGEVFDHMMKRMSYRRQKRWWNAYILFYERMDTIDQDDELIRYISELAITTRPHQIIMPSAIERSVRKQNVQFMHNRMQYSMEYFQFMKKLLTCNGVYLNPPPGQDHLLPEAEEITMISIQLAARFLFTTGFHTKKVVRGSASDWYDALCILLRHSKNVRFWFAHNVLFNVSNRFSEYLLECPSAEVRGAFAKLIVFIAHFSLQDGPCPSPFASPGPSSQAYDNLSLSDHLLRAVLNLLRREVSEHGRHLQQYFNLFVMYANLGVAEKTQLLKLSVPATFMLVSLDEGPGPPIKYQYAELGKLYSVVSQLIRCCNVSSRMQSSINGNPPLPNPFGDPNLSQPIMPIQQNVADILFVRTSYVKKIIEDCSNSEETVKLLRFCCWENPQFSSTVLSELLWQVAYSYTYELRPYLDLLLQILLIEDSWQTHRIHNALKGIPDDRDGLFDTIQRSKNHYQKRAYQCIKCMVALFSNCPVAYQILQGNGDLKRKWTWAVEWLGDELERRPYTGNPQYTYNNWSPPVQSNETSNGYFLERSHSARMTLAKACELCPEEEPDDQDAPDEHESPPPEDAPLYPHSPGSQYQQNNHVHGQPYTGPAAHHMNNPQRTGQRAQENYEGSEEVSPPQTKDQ
Sequence of UniProt Q8NCE0 (Q8NCE0 whole entry, looked up): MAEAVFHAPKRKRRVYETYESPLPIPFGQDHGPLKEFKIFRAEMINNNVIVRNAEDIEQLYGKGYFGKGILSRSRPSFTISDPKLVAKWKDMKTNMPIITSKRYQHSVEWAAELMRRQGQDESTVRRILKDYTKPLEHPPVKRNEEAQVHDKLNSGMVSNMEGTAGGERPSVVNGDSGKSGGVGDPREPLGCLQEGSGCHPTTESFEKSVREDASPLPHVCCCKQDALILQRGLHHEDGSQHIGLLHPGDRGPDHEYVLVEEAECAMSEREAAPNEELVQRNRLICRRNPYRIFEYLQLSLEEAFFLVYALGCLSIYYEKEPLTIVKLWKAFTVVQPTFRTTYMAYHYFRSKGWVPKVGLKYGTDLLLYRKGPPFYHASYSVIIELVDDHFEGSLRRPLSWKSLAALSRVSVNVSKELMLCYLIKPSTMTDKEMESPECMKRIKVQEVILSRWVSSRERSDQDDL
Sequence of UniProt Q7Z7E8 (Q7Z7E8 whole entry, looked up): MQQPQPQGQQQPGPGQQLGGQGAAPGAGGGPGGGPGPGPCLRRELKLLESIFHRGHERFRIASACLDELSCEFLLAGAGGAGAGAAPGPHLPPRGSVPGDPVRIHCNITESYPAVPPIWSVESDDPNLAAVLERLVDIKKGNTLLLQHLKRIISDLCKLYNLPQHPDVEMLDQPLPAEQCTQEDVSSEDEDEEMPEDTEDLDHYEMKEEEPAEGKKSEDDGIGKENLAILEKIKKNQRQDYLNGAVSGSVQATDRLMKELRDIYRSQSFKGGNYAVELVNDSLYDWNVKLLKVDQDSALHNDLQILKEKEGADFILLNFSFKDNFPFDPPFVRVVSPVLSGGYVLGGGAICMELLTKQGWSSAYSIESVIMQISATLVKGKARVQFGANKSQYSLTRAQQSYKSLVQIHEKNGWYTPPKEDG
Sequence of UniProt Q9Y5K5 (Q9Y5K5 whole entry, looked up): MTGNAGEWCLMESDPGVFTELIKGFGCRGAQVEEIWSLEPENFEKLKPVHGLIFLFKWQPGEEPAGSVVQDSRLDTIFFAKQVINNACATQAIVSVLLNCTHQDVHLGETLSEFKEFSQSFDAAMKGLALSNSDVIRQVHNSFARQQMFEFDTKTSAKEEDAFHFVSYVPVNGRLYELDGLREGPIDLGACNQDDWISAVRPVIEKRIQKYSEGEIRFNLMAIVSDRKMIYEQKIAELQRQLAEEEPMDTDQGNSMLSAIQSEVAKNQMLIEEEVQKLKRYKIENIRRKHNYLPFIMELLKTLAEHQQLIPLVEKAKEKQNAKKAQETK
Sequence of UniProt Q9Y385 (Q9Y385 whole entry, looked up): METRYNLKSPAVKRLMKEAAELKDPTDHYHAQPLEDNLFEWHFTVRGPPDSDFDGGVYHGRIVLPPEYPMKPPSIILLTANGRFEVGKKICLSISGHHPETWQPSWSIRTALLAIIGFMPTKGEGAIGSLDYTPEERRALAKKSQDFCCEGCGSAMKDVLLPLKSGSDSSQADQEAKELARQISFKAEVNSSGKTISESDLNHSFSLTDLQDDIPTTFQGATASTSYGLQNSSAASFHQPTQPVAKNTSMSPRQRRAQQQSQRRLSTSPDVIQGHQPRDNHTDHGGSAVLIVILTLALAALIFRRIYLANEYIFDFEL

| Target | log2 fold change [1] | log2 fold change [2] | log2 fold change [3] | log2 fold change [4] | log2 fold change (Nexturastat A) | log2 fold change (vemurafenib) | log2 fold change [5] | log2 fold change [6] | log2 fold change (givinostat) | log2 fold change (barasertib) | log2 fold change [7] | log2 fold change (volasertib) | log2 fold change [8] | log2 fold change (epoxomicin) | log2 fold change [9] | log2 fold change [10] | log2 fold change [11] | log2 fold change (rosiglitazone) | log2 fold change [12] | log2 fold change [13] |
| --- | --- | --- | --- | --- | --- | --- | --- | --- | --- | --- | --- | --- | --- | --- | --- | --- | --- | --- | --- | --- |
| TP53BP1 isoform 2 (UniProt Q12888) | -0.02 | -0.032 | 0 | -0.022 | 0.045 | 0 | 0.02 | 0.056 | 0.019 | 0.022 | -0.024 | -0.072 | 0.021 | 0 | -0.01 | 0 | 0.008 | -0.018 | 0.052 | 0.025 |
| USP9X (UniProt Q93008) | -0.015 | -0.02 | -0.009 | 0.023 | 0.015 | 0.019 | 0.075 | 0.007 | 0.025 | 0.043 | -0.108 | -0.382 (active) | 0.038 | 0.01 | -0.027 | -0.056 | 0.01 | 0.037 | -0.028 | -0.21 |
| UGGT1 (UniProt Q9NYU2) | -0.001 | 0.004 | 0.001 | -0.018 | 0.014 | 0 | 0.003 | 0.024 | 0.02 | 0 | -0.01 | -0.058 | 0.03 | -0.006 | 0.019 | 0.002 | -0.024 | -0.004 | 0.008 | 0.049 |
| UPF3B (UniProt Q9BZI7) | -0.047 | -0.004 | 0 | -0.053 | 0.29 | -0.108 | -0.069 | 0.139 | 0.03 | -0.058 | 0.146 | 0.333 | 0.059 | -0.388 | 0.084 | 0.271 | -0.1 | -0.094 | 0.28 | 0.341 |
| UBE2J1 (UniProt Q9Y385) | -0.133 | -0.016 | 0.107 | 0.04 | -0.077 | -0.087 | -0.071 | -0.262 | 0.098 | -0.047 | -0.073 | -0.165 | 0.07 | 0.248 | -0.024 | 0.014 | 0.01 | 0.003 | -0.083 | -0.006 |
| VPS33A (UniProt Q96AX1) | -0.013 | -0.074 | -0.016 | -0.021 | -0.024 | 0.003 | 0.036 | 0.04 | 0.058 | 0.068 | -0.224 | -0.359 (active) | 0.043 | 0.039 | -0.031 | -0.004 | 0.059 | 0.062 | 0.035 | -0.208 |
| UCHL5 (UniProt Q9Y5K5) | 0.014 | -0.07 | 0.019 | 0.053 | 0.048 | 0.075 | 0.08 | 0.003 | 0.057 | 0.024 | -0.113 | -0.295 (active) | 0.074 | 0.116 | -0.017 | -0.028 | 0.04 | 0.03 | -0.003 | -0.099 |
| VPS53 isoform 4 (UniProt Q5VIR6) | -0.037 | -0.053 | 0.01 | -0.031 | 0.022 | 0.046 | 0.003 | 0.03 | 0.045 | 0.045 | -0.095 | -0.358 (active) | 0.033 | 0.041 | -0.094 | 0.022 | 0.007 | 0.023 | 0.016 | -0.128 |
| UBE4A isoform 2 (UniProt Q14139) | -0.064 | -0.058 | -0.029 | 0.01 | 0.061 | 0.048 | 0.097 | 0.021 | 0.073 | 0.065 | -0.126 | -0.584 (active) | 0.123 | 0.087 | -0.114 | -0.055 | 0.053 | 0.05 | 0.159 | -0.436 (active) |
| TSEN2 (UniProt Q8NCE0) | 0.306 (active) | 0.015 | 0.014 | -0.02 | -0.013 | 0.058 | 0.063 | 0.097 | 0.012 | 0.073 | -0.019 | -0.146 | 0.053 | 0.078 | -0.021 | -0.082 | 0.086 | 0.077 | -0.04 | 0.034 |
| TNPO2 (UniProt O14787) | 0.052 | -0.01 | 0.073 | 0.015 | 0.021 | 0.061 | 0.11 | 0.007 | 0.083 | 0.054 | -0.176 | -0.36 (active) | 0.106 | 0.029 | -0.031 | -0.027 | 0.111 | 0.068 | 0.016 | 0.06 |
| TMEM214 (UniProt Q6NUQ4) | -0.038 | -0.054 | 0.023 | 0.007 | 0.062 | 0.046 | 0.065 | 0 | 0.021 | -0.03 | -0.023 | -0.246 (active) | 0.075 | 0.032 | -0.056 | -0.023 | 0.008 | 0.046 | 0.004 | 0.148 |
| TNNC2 (UniProt P02585) | -0.064 | 0.037 | 0.002 | -0.024 | -0.011 | 0 | -0.016 | -0.045 | -0.037 | -0.004 | 0.042 | 0.07 | -0.031 | -0.037 | 0.016 | 0.04 | -0.006 | 0.006 | -0.053 | -0.015 |
| TOE1 (UniProt Q96GM8) | 0.099 | 0.056 | -0.012 | -0.109 | 0.078 | -0.016 | 0.048 | 0.059 | -0.055 | -0.063 | 0.067 | 0.154 | -0.023 | -0.148 | -0.067 | 0.035 | -0.043 | -0.03 | 0.107 | 0.35 (active) |
| UBE2Q1 (UniProt Q7Z7E8) | 0.093 | -0.041 | -0.003 | -0.037 | 0.008 | 0.011 | 0.114 | -0.031 | 0.022 | 0.068 | -0.087 | -0.295 (active) | 0.015 | -0.042 | -0.075 | -0.048 | 0.027 | 0.061 | -0.007 | -0.212 |
| WAPL isoform 3 (UniProt Q7Z5K2) | -0.038 | -0.109 | 0.056 | -0.006 | -0.134 | 0.097 | 0.083 | -0.054 | 0.149 | 0.201 | -0.183 | -0.61 (active) | 0.164 | 0.101 | -0.038 | 0.015 | 0.104 | -0.06 | -0.018 | -0.246 |
